RecA intein inh – inhibitors of M. tuberculosis RecA intein splicing; P9WHJ3; cell-free RecA intein splicing, fluorescence; inhibition, % (test concentration not listed); 290,000 compounds, 0.75% hits; AID 2221; in the data active means inhibition above about 30%; inconclusive means no clear call, values can overlap the other calls;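 further: 0% = vehicle wells and 100% = reference inhibitor control wells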
Mtb bLac sens – beta-lactam sensitization of Mtb H37Rv. AID 434955. inhibition, % at 25 µM. 330,000 compounds, 0.27% hits. M. tuberculosis H37Rv growth with meropenem, percent inhibition;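 further: growth measured after seven days incubation then overnight dye step; 0% = bacteria only wells and 100% = bacteria with antibiotic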
GDH-TPI counter-1 – GDH-TPI coupled enzyme inhibition counter-screen; inhibition, % at 4.8 µM; 360,000 compounds, 1.2% hits; AID 588335; GDH-TPI coupled enzyme counterscreen, NADH absorbance; in the data active means inhibition above about 30%;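 further: 0% = DMSO wells and 100% = wells lacking the enzyme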
FBA Mtb inh – inhibits M. tuberculosis FBA enzyme; P9WQA3; purified M. tuberculosis FBA, fluorescence read-out; inhibition, % at 1 µM; 360,000 compounds, 2.3% hits; in the data active means inhibition above about 27%;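 further: 0% = vehicle and 100% = reference inhibitor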
UGM FP inh – inhibitors of M. tuberculosis UDP-galactopyranose mutase | inhibition, % at 10 µM | 320,000 compounds, 0.06% hits | purified UGM, fluorescence polarization probe displacement | P9WIQ1; in the data active means inhibition above about 10%, passing the limit was not always enough; inconclusive means no clear call, values can overlap the other calls
Rv3671c inh – Rv3671c (M. tuberculosis) protease inhibition. P9WHR9. inhibition, % at 5.96 µM. 320,000 compounds, 0.048% hits. AID 2606; in the data active means inhibition above about 38%;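 further: extracellular domain of Rv3671c used as enzyme; 0% = enzyme with DMSO and 100% = no enzyme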
Target sequence (P9WHR9 whole entry, looked up, the tested form may be a part): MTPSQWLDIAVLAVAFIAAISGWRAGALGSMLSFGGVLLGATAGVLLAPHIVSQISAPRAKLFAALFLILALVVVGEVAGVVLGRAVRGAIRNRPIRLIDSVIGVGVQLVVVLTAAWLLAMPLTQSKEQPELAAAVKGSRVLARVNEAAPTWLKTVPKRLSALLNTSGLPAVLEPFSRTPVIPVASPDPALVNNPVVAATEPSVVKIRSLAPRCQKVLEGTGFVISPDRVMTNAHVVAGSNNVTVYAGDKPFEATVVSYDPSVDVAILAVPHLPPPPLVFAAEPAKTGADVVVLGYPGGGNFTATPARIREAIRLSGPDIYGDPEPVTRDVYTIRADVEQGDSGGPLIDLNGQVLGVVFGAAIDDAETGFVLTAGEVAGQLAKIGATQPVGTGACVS
Mtb FBA inh conf – confirmation of M. tuberculosis fructose-bisphosphate aldolase inhibitors | inhibition, % at 1 µM | purified M. tuberculosis FBA, fluorescence read-out | shares compounds with FBA Mtb inh | AID 651616 | 5,600 compounds, 78% hits; in the data active means inhibition above about 27%;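 further: 0% = vehicle wells and 100% = reference inhibitor wells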
GDH-TPI counter-2 – counter-screen for M. tuberculosis FBA inhibitors: GDH-TPI coupled enzyme inhibition; shares compounds with FBA Mtb inh; GDH-TPI coupled enzyme counterscreen, fluorescence; inhibition, % at 1 µM; 5,600 compounds, 81% hits; in the data active means inhibition above about 10%
GDH-TPI DR – GDH-TPI dose response counter-screen for Mtb FBA; shares compounds with FBA Mtb inh; GDH-TPI coupled enzyme assay, fluorescence, artifact counterscreen; IC50, µM; 170 compounds, 79% hits; AID 652145
Numbers without * were called inactive; ? = inconclusive; · = no result given; + = active, no number. Only some compounds are listed: those with a hit (about 4% of all), similar ones and a draw of the others. Unless noted, how the calls were made is not given here.

SMILES	RecA intein inh	Mtb bLac sens	GDH-TPI counter-1	FBA Mtb inh	UGM FP inh	Rv3671c inh	Mtb FBA inh conf	GDH-TPI counter-2	others
CC1(C)CCC[C@]2(C)[C@H]3CC(=O)O[C@]3(C)CC[C@@H]12	-1	0	-3	91*	-1	-4	197*	147*
Cc1noc(/C=C/c2cccs2)c1S(=O)(=O)N1CCC(C(=O)NCCCN2CCCC(C)C2)CC1 (centres undefined)	4	3	7	-1	2	3	·	·
Cc1cc(NCc2ccccc2)n2ncc(-c3ccccc3)c2n1	6	57	13	28*	-1	-4	123*	123*
COc1cc(COc2ccc3c(C)c(CCC(=O)O)c(=O)oc3c2)cc(OC)c1OC	-5	3	14	19	-1	-2	·	·
N#Cc1cc2c([nH]c1=O)CCCC2	0	3	5	68*	-1	2	97*	91*
CCc1nc(N2CCCC2)c(C#N)c2c1CCCC2	11	41	13	10	1	8	·	·
Cc1nc2oc3c(=O)[nH]cnc3c2c2c1COC(C)(C)C2	2	-8	5	44*	2	3	13	-5	GDH-TPI DR=4.8*
Cc1cc2nnc(SC(C)C)n2c2ccccc12	0	-1	15	28*	3	-3	130*	103*
Cc1sc2nc(-c3ccccn3)[nH]c(=O)c2c1-c1ccccc1	0	91	7	31*	-1	-7	46*	37*
CCOC(=O)CCCCCC(=O)Nc1ccc2c(c1)C(=O)N([C@H](C)CO)C[C@@H](C)[C@@H](CN(C)C(=O)CCC(F)(F)F)OCCCC[C@H](C)O2	·	·	1	-2	·	·	·	·
Cc1onc(-c2ccccc2)c1C(=O)Nc1nnc(-c2ccncc2)s1	-1	96	57*	46*	1	4	67*	55*
CC(O)Cn1nc([N+](=O)[O-])nc1N (centres undefined)	-2	-11	0	31*	3	10	180*	153*
COc1ccccc1N1CCN(C(=O)c2cc3c(=O)n4cccc(C)c4nc3s2)CC1	·	2	15	41*	0	-8	+	180*
CCOc1ccccc1C(=O)N[C@H](C(=O)Nc1nc2c(s1)CCCC2)C(C)C	10	87	-2	-5	-1	-7	·	·
CCN(CC)CCCNC(=O)c1cc2c(Cl)nc3ccccc3c2s1	0	9	9	2	-1	-5	·	·
CCS(=O)(=O)N1Cc2ccccc2CC1C(=O)N(C)Cc1ccc(OC)c(F)c1 (centres undefined)	3	2	-9	-1	-2	-1	·	·
COCCN1CC(O)=C(c2nc3ccccc3c(=O)[nH]2)C1=N	-1	-9	20	46*	1	-4	·	+
COc1ccccc1CNS(=O)(=O)c1c(C)cc(C)cc1C	·	·	4	-2	·	·	·	·
COc1ccc(-c2nc(C#N)c(NCc3ccccc3Cl)o2)cc1OC	1	4	23	57*	0	5	114*	81*
C=CC[C@@H](CC(=O)N[C@H](CO)Cc1ccccc1)C(=O)N[C@@H](COC(=O)[C@@H](CC=C)CC(=O)OC(C)(C)C)Cc1ccccc1	·	-7	0	2	1	0	·	·
CCCOc1ccc(-c2nnc(-c3ccco3)o2)cc1	2	12	11	60*	0	2	50*	36*
COc1cc(CCC(=O)Nc2cccc(C(F)(F)F)c2)cc(OC)c1OC	0	-4	11	-1	2	-4	·	·
COc1ccc(OCc2cc(/C=N\NC(=O)c3ccccc3)ccc2OC)cc1	3	-10	20	1	1	-48	·	·
N#CC1=C2SC=C(c3ccc(Br)cc3)N2CCCC1=O	2	-2	3	-1	0	-14	·	·
Cc1cc(NC(=O)c2cc(-c3ccc(C)s3)nc3ccccc23)no1	-1	-3	11	29*	2	-7	+	180*
SMILES	RecA intein inh	Mtb bLac sens	GDH-TPI counter-1	FBA Mtb inh	UGM FP inh	Rv3671c inh	Mtb FBA inh conf	GDH-TPI counter-2	others
O=C(Nc1nc2c(s1)CN(Cc1ccccc1)CC2)C1CCC1	-15	15	16	9	-1	9	·	·
Cc1c(O)ccc2c(CN(C)Cc3ccccc3)cc(=O)oc12	-3	-2	16	47*	2	7	56*	51*
COc1cc2[nH]c(=S)nc(NCC3CCCO3)c2cc1OC (centres undefined)	-1	-2	22	75*	4	-9	83*	61*
CN(C)CCNc1oc(COc2ccc(Cl)cc2Cl)nc1C#N	-6	-3	3	3	-2	-1	·	·
COc1ccc(C2CCc3cc4c(cc3C2=NOC(C)=O)OCO4)cc1OC (centres undefined)	·	·	13	2	·	·	·	·
CCNC(=O)C1(C)CCCN(Cc2ccc(Oc3ccccc3)cc2)C1 (centres undefined)	·	·	0	-3	·	·	·	·
Cc1ccc(S(=O)(=O)N/N=C\c2cc3c(cc2Br)OCO3)cc1	2	2	8	42*	3	-7	9	-4
COc1ccc(-c2cc(-c3ccccc3)c(C#N)c(SCC(=O)O)n2)cc1	4	1	17	47*	2	1	19	10	GDH-TPI DR=2.5*
Cc1cc(O)ccc1-c1ccc2nncn2c1	·	·	1	2	·	·	·	·
CC(=O)Nc1nn(C)c2nc(C)cc(C)c12	·	-4	-13	39*	2	6	59*	50*
Cn1c(=O)c(-c2ccccc2)nc2ccccc21	0	-13	10	44*	0	-3	59*	39*
CN(C(=O)c1cccc(NC(=O)Cc2ccc(NC(=O)C3CCN(C(=O)c4ccccc4)CC3)cc2)c1)C1CCCC1	·	·	2	1	·	·	·	·
CCCCc1c(C)c(C#N)c2nc3ccccc3n2c1NCCN(C)C	-68	·	4	7	·	·	·	·
CC1CN(Cc2c(O)ccc3c(=O)c(-c4ccccc4Cl)coc23)CC(C)O1 (centres undefined)	-1	-2	25	57*	2	-2	105*	87*
Cc1cccn2c(=O)c3cc(C(=O)NCCCN4CCCC4=O)n(C)c3nc12	-71	1	25	108*	0	-13	1	-6
O=c1oc2ccccc2cc1-c1ccccc1	1	5	17	31*	0	-4	11	2	GDH-TPI DR=5.2*
CCN(CC)c1ccc2cc(-c3nnc(-c4ccccc4)o3)c(=O)oc2c1	-28	6	-4	34*	?	-3	146*	105*

Screens (PubChem BioAssay)
